# About 83,000 compounds went through this panel and 20% of them were active in at least one assay; those are over-represented in the sample as a whole.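 A percent growth of 40 corresponds to 60% growth inhibition; 0 means no net growth; -100 means all cells died. Active threshold: below 10.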 A number with no mark means an inactive call. Active and inactive are the calls of the source.
# Tested on: ACHN renal
# Experiment: NCI-60 one-dose screen, 48 h (100 = growth as untreated, 0 = no growth, -100 = all killed)
# Conditions: 10 µM unless noted
# Protocol: Growth inhibition of the ACHN human tumor cell line is measured as a screen for anti-cancer activity. Cells are grown in 96 well plates and exposed to the test compound for 48 hours. Compounds are tested at a single concentration, which is 10^-5 M for most compounds. The reported endpoint is percent growth (GI% or GIPRCNT), where numbers from 0 - 100% represent growth inhibition, and numbers from -100% - 0 represent cell death. For example, a value of 40 represents 60% growth inhibition. A value of 0 means no net growth occurred over the course of the experiment. A value of -40 indicates 40% of cells at the beginning of the experiment died by the end of the experiment. A value of -100 means all cells are dead at the end of the experiment.
# NCI-60 Human Tumor Cell Lines Screen was performed using the standard one-dose NCI protocol, which is described in more detail at https://dtp.cancer.gov/discovery_development/nci-60/default.htm.
# Compounds with GIPRCNT values below 10 were considered active. Activity score was based on GIPRCNT using the following formula: […]
# Score is 0 for GIPRCNT values of 100 or above, 50 for GIPRCNT values of 0, and 100 for GIPRCNT values of -100.
row,Structure (SMILES),growth
1,COc1ccc(-c2cc(C(=O)N=Nc3c(O)[nH]c4ccc(Br)cc34)no2)cc1,98.2%
2,CC(=O)Oc1ccc(Cl)cc1CN(C(C)=O)C1CCCCC1,102%
3,CC(O)CN(CC(C)O)c1ccc2c(c1)Cc1cc([N+](=O)[O-])ccc1-2 (stereo not given),93%
4,O=S(=O)(Nc1ccc(Br)c(Cl)c1)c1ccc(-c2cnc(C3CC3)o2)cc1,46.4%
5,Oc1cccc(-c2nc(N3CCOCC3)c3c4c(sc3n2)CCCC4)c1,38.3%
6,CN(C)c1ccc(N=Nc2ccccn2)c(O)c1,6.69% (active)
7,Oc1cccc2ccc(N/N=C/c3cc(CN4CCOCC4)c(O)c4ncccc34)nc12,-29.3% (active)
8,Cc1cc(C)nc(SC2=C(Nc3ccc(O)cc3)C(=O)N(Cc3ccccc3)C2=O)n1,93.4% [40 µM]
9,O=C1C=C(OCC=C(Cl)Cl)C(=O)c2ccccc21,64%
10,CCOc1cc2c(cc1OCC)C(c1cc(OC)c(O)cc1Cl)NCC2 (stereo not given),94.6%
11,Nc1ccc(-c2cc3c(Nc4ccc(Oc5cccc(C(F)(F)F)c5)c(Cl)c4)ncnc3s2)cc1,60.5%
12,COc1ccc(CCNc2nc(SC)nc(-c3cccc([N+](=O)[O-])c3)c2C#N)cc1OC,72%
13,COc1ccc(O)c(N=Nc2nccs2)c1,28.7%
14,Cc1cc(N2CCOCC2)nc(NCc2cc(Nc3ccnc4cc(Cl)ccc34)ccc2F)n1,-12.9% (active)
15,COc1ccc(-c2nc3ccc(-c4nc5ccc(N6CCN(c7ccncc7)CC6)cc5[nH]4)cc3[nH]2)cc1OC,91.9%
16,N#C/C(=C\c1ccc(-c2cc(C(F)(F)F)ccc2Cl)o1)c1nc(-c2ccco2)cs1,105%
17,COc1ccc(-c2cc(=O)c3c(OC)c4ccoc4cc3o2)cc1,102%
18,COc1cc(Nc2cc(C)nc(N3CCN(c4ccnc5cc(Cl)ccc45)CC3)n2)cc(OC)c1,7.48% (active)
19,Cc1ccc(NC(=O)C2CCC(CN3CCN(C)CC3)CC2)cc1Nc1nccc(-c2cccnc2)n1 (stereo not given),94.9%
20,CSc1ccc(-c2ccccc(=O)c2O)cc1,6.58% (active)

row,Structure (SMILES),growth
1,O=C1/C(=C/C(Cl)=C/c2ccccc2)SC(=S)N1CCc1ccc(O)cc1,-73.4% (active)
2,COc1ccccc1Nc1nc(-c2cc3cccc(C(F)(F)F)c3oc2=O)cs1,24.6%
3,CC1=C(O)C(=O)C(C(C#N)(C#N)C(C#N)C#N)C1 (stereo not given),106%
4,CC(=O)O[C@H]1C(=O)[C@@]2(C)[C@H]([C@H](OC(=O)c3ccccc3)[C@]3(O)C[C@H](OC(=O)[C@H](OC(=O)CCC(=O)OC4CCC(S/N=C(N)/N=C(\N)N(C)C)CC4)[C@@H](NC(=O)c4ccccc4)c4ccccc4)C(C)=C1C3(C)C)[C@]1(OC(C)=O)CO[C@@H]1C[C@@H]2O (stereo not given in full),39.7%
5,Cc1ncc(C(=O)Nc2ccc(CN3CCN(C)CC3)c(C(F)(F)F)c2)cc1C#Cc1cnc2cccnn12,-1.57% (active)
6,COC(=O)c1cccc(NC(=O)c2ccc(-c3cccc(N)c3)o2)c1,102%
7,Cc1ccccc1COc1ccc(-c2ccnn2-c2ccc(Cl)cc2)cc1,77.6%
8,C=CC(=O)Nc1cccc(-c2nc(SC)nc(NCc3ccccc3)c2C#N)c1,50.6%
9,Cn1ccnc1C(=O)/C=C/c1ccccc1,33%
10,COc1ccc(CN2c3ccccc3Oc3ccccc32)cc1F,81%
11,Cc1cc(Nc2ccc(C)c(Cl)c2)n2nc(C(F)(F)F)nc2n1,-2.48% (active)
12,COc1ccc(/C=C\c2cc(OC)c(OC)c(OC)c2)cc1OCC(=O)Nc1ccc2nc(C)sc2c1,47.1%
13,c1ccc(Cn2cc(-c3nc4ccccc4s3)c3cccnc32)cc1,105%
14,C=C1C(=O)O[C@H]2[C@H]1CC/C(COC(=O)NCc1ccc(OC)c(OC)c1)=C\CC[C@@]1(C)O[C@@H]21,6.25% (active)
15,COc1cccc(/C=C2\Oc3cc(OCCN4CCCC4)ccc3C2=O)c1,104%
16,CCOc1nc(-c2ccccc2)cc2c(O)c(C(=O)N/N=C/c3ccc(O)cc3O)[nH]c(=O)c12,9.99% (active)
17,COc1cc2c(cc1-c1c(C)noc1C)ncc1nc(C3CCOCC3)n([C@@H](C)COC(F)F)c12,36.9%
18,C=CCSSc1ncnc2c1ncn2C1OC(CO)C(O)C1O (stereo not given),25.3%
19,NC(=NC1C2CC3CC(C2)CC1C3)Nc1ccc(I)cc1 (stereo not given),7.41% (active)
20,Cc1nc2c3c(-c4ccccc4)c(-c4ccccc4)oc3ncn2n1,94.6%

# — PubChem BioAssay (NCI)
